Holding throughout (test): NCI-60 one-dose screen, 48 h (100 = growth as untreated, 0 = no growth, -100 = all killed)
One experiment relates to HCT-15 colon. Conditions: 10 µM unless noted.
The test system of the next experiment is HT29 colon. The conditions noted are these: 10 µM unless noted.
The subject of another experiment is SNB-75 CNS. Conditions: 10 µM unless noted.
The next experiment has as its system SNB-19 CNS. The conditions noted are these: 10 µM unless noted.
The test system of another experiment is U251 CNS. Conditions: 10 µM unless noted.
Another experiment deals with PC-3 prostate. Conditions: 10 µM unless noted.
The next experiment deals with SK-MEL-5 melanoma. The conditions noted are these: 10 µM unless noted.
Another experiment deals with UACC-62 melanoma. The conditions noted are these: 10 µM unless noted.
Another experiment relates to LOX IMVI melanoma. Conditions: 10 µM unless noted.
The next experiment has as its system SK-MEL-28 melanoma. Conditions: 10 µM unless noted.
The next experiment deals with SK-MEL-2 melanoma. Conditions: 10 µM unless noted.
For another experiment, the system named is EKVX NSCLC. Conditions: 10 µM.
The subject of a further experiment is SN12C renal. Conditions: 10 µM unless noted.
A further experiment concerns UO-31 renal. The conditions noted are these: 10 µM unless noted.
The next experiment has as its system TK-10 renal. The conditions noted are these: 10 µM unless noted.
A further experiment concerns ACHN renal. The conditions noted are these: 10 µM unless noted.
For another experiment, the system named is CAKI-1 renal. The conditions noted are these: 10 µM unless noted.
A further experiment has as its system A498 renal. Conditions: 10 µM unless noted.
The subject of the next experiment is CCRF-CEM leukemia. Conditions: 10 µM.
The test system of another experiment is MOLT-4 leukemia. The conditions noted are these: 10 µM unless noted.

The panel holds about 83,000 compounds, 20% with a hit somewhere; the sample as a whole holds those more often.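 How to read the values: 0–100, growth inhibition (40 = 60% inhibited); 0, no net growth; -100 to 0, cell death (-40 = 40% of starting cells died; -100 = all dead).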 Values without a mark were called inactive. Active and inactive are the calls of the source. How the source made its calls: active means growth percent below 10; inactive means the rest.

Regarding `C/C(=N\Nc1ccc(Cl)cn1)c1ccccn1`, the growth in the experiment with HCT-15 colon is 15.5%; with HT29 colon, 16.7%; in the experiment on SNB-75 CNS, 31.5%; in the experiment on SNB-19 CNS, 21.5%; in the experiment with U251 CNS, 7.65% (active); with PC-3 prostate, 20.9%. Besides, the growth with SK-MEL-5 melanoma was -61.9% (active); in the experiment with UACC-62 melanoma it was -28.3% (active); in the experiment with LOX IMVI melanoma, 1.48% (active); with SK-MEL-28 melanoma, 13.5%; in the experiment with SK-MEL-2 melanoma, 28.3%; in the experiment on EKVX NSCLC it was 8.35% (active). The growth in the experiment on SN12C renal is 15.3%; in the experiment on UO-31 renal, -2.91% (active); in the experiment with TK-10 renal, 33.6%; in the experiment on ACHN renal it was 2.81% (active); in the experiment on CAKI-1 renal, 5.04% (active); in the experiment on A498 renal, -25.2% (active). Besides, the figures for the growth with CCRF-CEM leukemia and in the experiment with MOLT-4 leukemia were 2.72% (active) and 2.11% (active), respectively.

Consider `CCCCCCCCC/C(=N\NC(=O)c1ccncc1)c1ccc(O)c(O)c1O`, for which the growth was 34.9% in the experiment with HCT-15 colon; 29% in the experiment with HT29 colon; 37.1% with SNB-75 CNS; 33.8% in the experiment with SNB-19 CNS; 12.1% with U251 CNS; 47% with PC-3 prostate. For the same compound, the growth in the experiment on SK-MEL-5 melanoma was -18.8% (active); in the experiment on UACC-62 melanoma it was -5.54% (active); with LOX IMVI melanoma, 22.9%; in the experiment with SK-MEL-28 melanoma, 43.7%; in the experiment with SK-MEL-2 melanoma it was 38.5%; with EKVX NSCLC, 34.5%. For the same compound, the growth with SN12C renal was 25.7%; in the experiment on UO-31 renal, 20.8%; in the experiment on TK-10 renal, 43.1%; with ACHN renal, 15.8%; with CAKI-1 renal, 14.3%; with A498 renal it was 45%. The results for the growth in the experiment with CCRF-CEM leukemia and in the experiment with MOLT-4 leukemia were 9.71% (active) and 15.5%, respectively.

Take `COc1ccc(Cn2cc3c(c2-c2ccccc2)CCc2cnoc2-3)cc1OC`: the growth is 32% with HCT-15 colon; 16.5% in the experiment on HT29 colon; -11.1% (active) with SNB-75 CNS; 50.3% in the experiment with SNB-19 CNS; 36.8% in the experiment on U251 CNS; 26.5% in the experiment with PC-3 prostate. The growth with SK-MEL-5 melanoma is 10.5%; with UACC-62 melanoma, 48.7%; with LOX IMVI melanoma it was 43.3%; in the experiment with SK-MEL-28 melanoma, 58.6%; in the experiment on SK-MEL-2 melanoma, 48%; with EKVX NSCLC, 46.5%. Besides, the growth with SN12C renal was 49.5%; in the experiment with UO-31 renal, 35.3%; in the experiment with TK-10 renal, 70.4%; with ACHN renal, 57.7%; in the experiment with CAKI-1 renal, 18.9%; in the experiment on A498 renal, 18.5%. In addition, the growth in the experiment with CCRF-CEM leukemia was 17.1%; in the experiment with MOLT-4 leukemia, 35.9%.

`CCS(=O)(=O)OCCO[C@H]1Cc2cc3ccc(=O)oc3cc2OC1(C)C`: the growth with HCT-15 colon is 109%; with HT29 colon, 101%; in the experiment on SNB-75 CNS it was 101%; with SNB-19 CNS, 105%; in the experiment on U251 CNS, 96.7%; in the experiment on PC-3 prostate, 101%. Further, the growth with SK-MEL-5 melanoma is 101%; in the experiment on UACC-62 melanoma, 102%; in the experiment with LOX IMVI melanoma, 109%; with SK-MEL-28 melanoma, 116%; in the experiment with SK-MEL-2 melanoma, 96.8%; in the experiment with EKVX NSCLC, 107%. In addition, the growth is 107% in the experiment with SN12C renal; 86.9% in the experiment on UO-31 renal; 102% with TK-10 renal; 107% in the experiment on ACHN renal; 95% in the experiment on CAKI-1 renal; 102% with A498 renal. Moreover, the growth was 115% in the experiment with CCRF-CEM leukemia and 107% with MOLT-4 leukemia.

Turning to `CCOC(=O)NNc1[nH]c(-c2ccc(OC)cc2)cc1C#N`, the growth was 107% with HCT-15 colon; 132% in the experiment on HT29 colon; 124% in the experiment with SNB-75 CNS; 98.6% in the experiment on SNB-19 CNS; 98.2% in the experiment with U251 CNS; 99% in the experiment on PC-3 prostate. The growth in the experiment with SK-MEL-5 melanoma is 88.9%; with UACC-62 melanoma, 76.1%; with LOX IMVI melanoma, 91.6%; in the experiment with SK-MEL-28 melanoma, 182%; in the experiment on SK-MEL-2 melanoma it was 105%; in the experiment with EKVX NSCLC it was 102%. Further, the growth in the experiment on SN12C renal is 94.7%; in the experiment with UO-31 renal it was 87.8%; in the experiment with TK-10 renal it was 92.7%; with ACHN renal it was 81.2%; in the experiment on CAKI-1 renal, 121%; in the experiment with A498 renal, 99.8%. Moreover, the results for the growth in the experiment on CCRF-CEM leukemia and in the experiment with MOLT-4 leukemia were 7.58% (active) and 8.55% (active), respectively.

`COC(=O)c1ccc2[nH]c(O)c(C(=Nc3ccc(N(C)C(=O)CN4CCN(C)CC4)cc3)c3ccc(CCO)cc3)c2c1`: the growth was 82.1% in the experiment with HCT-15 colon; 43.8% in the experiment on HT29 colon; 18.1% with SNB-75 CNS; 31.4% in the experiment on SNB-19 CNS; 31.3% in the experiment on U251 CNS; 56.4% in the experiment on PC-3 prostate. Besides, the growth in the experiment with SK-MEL-5 melanoma is 50%; in the experiment with UACC-62 melanoma it was 73.7%; in the experiment with LOX IMVI melanoma it was 37.5%; in the experiment on SK-MEL-28 melanoma it was 38.3%; in the experiment on SK-MEL-2 melanoma, 34.9%; with EKVX NSCLC it was 85.5%. Also, the growth in the experiment on SN12C renal is 27.8%; in the experiment with UO-31 renal it was 72.2%; in the experiment on TK-10 renal it was 65.2%; with ACHN renal, 74.1%; with CAKI-1 renal it was 33.1%; in the experiment on A498 renal it was 45.6%. Further, the results for the growth with CCRF-CEM leukemia and in the experiment on MOLT-4 leukemia were 15.5% and 21.4%, respectively.

For the origin of these results see PubChem BioAssay (NCI).
